Some test systems named below: HCT-15 colon; HT29 colon; SNB-19 CNS; U251 CNS; SK-MEL-5 melanoma; UACC-62 melanoma; LOX IMVI melanoma; SK-MEL-28 melanoma; SK-MEL-2 melanoma; EKVX NSCLC; SN12C renal; UO-31 renal; TK-10 renal; ACHN renal; A498 renal; CCRF-CEM leukemia; MOLT-4 leukemia; SR leukemia; PC-3 prostate.
Common to all, as to experiment: NCI-60 one-dose screen, 48 h (100 = growth as untreated, 0 = no growth, -100 = all killed)
Holding throughout (settings): 10 µM unless noted

This passage reports growth results from PubChem BioAssay (NCI).

SMILES strings stand for the structures. About 83,000 compounds went through this panel and 20% of them were active in at least one assay; those are over-represented in the sample as a whole.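 48-hour exposure, single concentration, 96-well plates; percent growth endpoint where 0 means no net growth. Active: below 10.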 A number with no mark means an inactive call. Activity calls are given as the source filed them.

For the compound `CC(C)C1=C[C@@]23CC[C@H]4[C@](C)(COCCC#N)CCC[C@]4(C)[C@H]2C[C@@H]1[C@@H]1[C@H]3[C@@H](OCCC#N)CC[C@@H]1OCCC#N`, the growth in the assay on HCT-15 colon was 22.8%; in the assay with HT29 colon, 12.1%; in the assay with SNB-19 CNS, 50.3%; in the assay with U251 CNS it was 29.1%; with SK-MEL-5 melanoma it was 39.1%; in the assay on UACC-62 melanoma it was 45.3%. The growth in the assay on LOX IMVI melanoma was 40.1%; with SK-MEL-28 melanoma, 48.7%; in the assay on SK-MEL-2 melanoma, 24.5%; in the assay with EKVX NSCLC, 17.6%; with SN12C renal, 32.9%; in the assay with UO-31 renal, 24.8%. Further, the growth was 37.7% in the assay on TK-10 renal; 25% in the assay with ACHN renal; 67.7% with A498 renal; 34.3% in the assay with CCRF-CEM leukemia; 5.36% (active) in the assay on MOLT-4 leukemia; 15% in the assay on SR leukemia.
In the case of `CCCn1c(N)c(C(N)=O)sc1=S`, the growth in the assay on HCT-15 colon is 90.6%; in the assay with HT29 colon, 106%; in the assay with SNB-19 CNS it was 97.2%; with U251 CNS, 97.4%; in the assay with PC-3 prostate, 96%; in the assay on SK-MEL-5 melanoma, 111%. In addition, the growth in the assay on UACC-62 melanoma was 97.9%; in the assay with LOX IMVI melanoma, 93.7%; in the assay on SK-MEL-28 melanoma it was 105%; in the assay on SK-MEL-2 melanoma, 93.3%; in the assay with EKVX NSCLC, 116%; in the assay with SN12C renal, 93.8%. Also, the growth was 79.2% in the assay with UO-31 renal; 130% in the assay on TK-10 renal; 93.9% with ACHN renal; 98.5% in the assay with A498 renal; 108% with CCRF-CEM leukemia; 97% in the assay on MOLT-4 leukemia. Also, the growth in the assay on SR leukemia is 66.6%.
With `Nc1c(C(=O)Nc2cccc3ccccc23)sc2nc3c(cc12)COCC3`, the growth in the assay with HCT-15 colon is 32.2%; in the assay on HT29 colon it was 12.4%; in the assay with SNB-19 CNS, 33.4%; in the assay with U251 CNS, 30%; in the assay on PC-3 prostate, 53.5%; in the assay on SK-MEL-5 melanoma it was 31%. Besides, the growth in the assay with UACC-62 melanoma is 30.2%; with LOX IMVI melanoma, 42.7%; in the assay with SK-MEL-28 melanoma it was 60.6%; in the assay with SK-MEL-2 melanoma, 49.1%; in the assay with EKVX NSCLC it was 85.1%; with SN12C renal, 59.9%. The growth with UO-31 renal was 77%; with TK-10 renal, 96.4%; in the assay on ACHN renal, 62.5%; in the assay on A498 renal, 54.2%; in the assay on CCRF-CEM leukemia, 23.6%; with MOLT-4 leukemia, 35%. The growth in the assay on SR leukemia is 22.4%.
Take `Cc1cccc(C)c1NC(=O)CN(CC(C)C)CC(O)COc1ccccc1` (stereo not given): the growth in the assay on HCT-15 colon was 90.7%; in the assay with HT29 colon, 85.5%; with SNB-19 CNS, 108%; with U251 CNS, 99.7%; in the assay with PC-3 prostate, 86.3%; with SK-MEL-5 melanoma it was 95.5%. Also, the growth in the assay on UACC-62 melanoma was 83.9%; in the assay on LOX IMVI melanoma, 95.3%; in the assay with SK-MEL-28 melanoma, 109%; with SK-MEL-2 melanoma, 93.8%; in the assay on EKVX NSCLC, 85.2%; in the assay on SN12C renal it was 104%. Also, the growth in the assay with UO-31 renal was 85.8%; in the assay with TK-10 renal, 96.9%; in the assay with ACHN renal it was 104%; with A498 renal, 63.8%; with CCRF-CEM leukemia, 96.9%; in the assay with MOLT-4 leukemia it was 88.2%. In addition, in the assay with SR leukemia, the growth was 92.1%.
Take `COc1ccc(-c2nc(C#N)c(NCC(c3ccc(Cl)cc3)N3CCCCC3)o2)cc1` (stereo not given): the growth in the assay on HCT-15 colon is 69.4%; with HT29 colon, 85.6%; in the assay on SNB-19 CNS, 113%; in the assay on U251 CNS it was 96%; in the assay with PC-3 prostate, 75.3%; with SK-MEL-5 melanoma it was 93.2%. The growth in the assay on UACC-62 melanoma is 90.4%; with LOX IMVI melanoma, 93.8%; with SK-MEL-28 melanoma, 94.3%; in the assay with SK-MEL-2 melanoma, 109%; with EKVX NSCLC it was 95.6%; with SN12C renal, 103%. In addition, the growth is 72% in the assay with UO-31 renal; 112% in the assay with TK-10 renal; 91.7% with ACHN renal; 108% in the assay with A498 renal; 86.9% in the assay with CCRF-CEM leukemia; 75.9% with MOLT-4 leukemia. In addition, the growth with SR leukemia was 74.5%.
On to `O=C1CC(c2ccc(O)c(O)c2)Oc2cc(O)c([C@@H]3O[C@H](CO)[C@@H](O)[C@H](O)[C@H]3O)c(O)c21` (stereo not given in full), for which the growth with HCT-15 colon was 102%; in the assay on HT29 colon it was 103%; in the assay on SNB-19 CNS, 102%; with U251 CNS, 98.1%; in the assay with PC-3 prostate, 97.3%; with SK-MEL-5 melanoma, 103%. For the same compound, the growth in the assay on UACC-62 melanoma was 105%; in the assay on LOX IMVI melanoma, 104%; in the assay with SK-MEL-28 melanoma, 107%; in the assay with SK-MEL-2 melanoma, 104%; in the assay with EKVX NSCLC it was 99.5%; in the assay with SN12C renal, 98.7%. Also, the growth with UO-31 renal is 103%; with TK-10 renal, 106%; in the assay on ACHN renal it was 102%; in the assay with A498 renal, 108%; in the assay with CCRF-CEM leukemia, 97.3%; in the assay on MOLT-4 leukemia, 100%. In addition, the growth in the assay on SR leukemia was 98.6%.
For `COc1cc(C2=N/C(=C\c3cc4ccccc4nc3Oc3ccccc3)C(=O)N2C(=N)N)cc(OC)c1OC`, the growth in the assay with HCT-15 colon was 91.3%; with HT29 colon, 64.2%; in the assay with SNB-19 CNS, 32.3%; in the assay on U251 CNS it was 50.6%; in the assay with PC-3 prostate, 70.4%; in the assay with SK-MEL-5 melanoma, 83.5%. Moreover, the growth in the assay with UACC-62 melanoma was 50%; with LOX IMVI melanoma it was 66.9%; in the assay on SK-MEL-28 melanoma it was 78.4%; in the assay with SK-MEL-2 melanoma, 84.7%; in the assay with EKVX NSCLC it was 72.1%; with SN12C renal, 43.1%. In addition, the growth in the assay on UO-31 renal is 55.3%; with TK-10 renal, 80.6%; in the assay on ACHN renal, 61.9%; in the assay on A498 renal, 69%; in the assay with CCRF-CEM leukemia, 87.3%; in the assay on MOLT-4 leukemia it was 85.1%. Moreover, the growth with SR leukemia was 63.8%.
As to `CSc1cccc(NC(=O)Nc2nc3c(C)cccc3s2)c1`, the growth with HCT-15 colon is 97.9%; with HT29 colon, 99.5%; in the assay with SNB-19 CNS, 98.2%; in the assay with U251 CNS it was 98.9%; in the assay with SK-MEL-5 melanoma, 95.6%; in the assay on UACC-62 melanoma, 78.3%. Also, the growth in the assay on LOX IMVI melanoma was 97.5%; with SK-MEL-28 melanoma, 112%; with SK-MEL-2 melanoma it was 98.5%; with EKVX NSCLC it was 80.2%; in the assay on SN12C renal, 94.3%; in the assay on UO-31 renal it was 84.4%. For the same compound, the growth is 119% in the assay with TK-10 renal; 101% with ACHN renal; 106% in the assay with A498 renal; 106% with CCRF-CEM leukemia; 99.9% with MOLT-4 leukemia; 83.7% with SR leukemia.
